From PubChem BioAssay (NCI)
This is part of a sample that, as a whole, favours compounds with a hit. Of some 79,000 tested, about 15% had one in any assay. Values without a mark were called inactive. The source made the active and inactive calls. Rule as the data show it: active = growth inhibition above about 70%; inactive = the rest.

Columns and labels:
[1] = NCI Yeast Anticancer Drug Screen. Data for the rad52 strain (AID 147);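 also: 0% = growth of vehicle-treated control cultures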; settings: S. cerevisiae rad52 mutant growth inhibition, active compounds read high
Summary of the method: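 Genetically altered yeast (DNA damage repair defect) treated with compound; inhibition calculated relative to vehicle.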

[2] = NCI Yeast Anticancer Drug Screen. Data for the wt1 strain (AID 149);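 also: 0% = growth of vehicle-treated wt1 cultures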; settings: S. cerevisiae wt1 strain (SPY 50644) growth inhibition, active compounds read high
Summary of the method: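 Each compound is tested on wt1 yeast and the loss of growth versus vehicle gives the inhibition value.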

[3] = NCI Yeast Anticancer Drug Screen. Data for the rad50EPP+ strain (AID 151);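 also: 0% = growth of vehicle-treated control cultures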; settings: S. cerevisiae rad50 mutant strain, active compounds read high
Summary of the method: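 Strain rad50EPP+; compound exposure; % growth inhibition vs vehicle.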

[4] = NCI Yeast Anticancer Drug Screen. Data for the mgt1 strain (AID 153); settings: S. cerevisiae mgt1 mutant growth inhibition, active compounds read high
Summary of the method: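 Read-out: yeast growth inhibition vs vehicle control. Strain mgt1, drawn from a panel altered in DNA damage repair or cell cycle control.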

[5] = NCI Yeast Anticancer Drug Screen. Data for the rad50 strain (AID 155);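 also: 0% = growth of vehicle-only cultures of the same strain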; settings: S. cerevisiae rad50 strain growth inhibition, active compounds read high
Summary of the method: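 Vehicle-treated cultures provide the reference for the growth inhibition reported for compound-exposed, repair-deficient yeast.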

[6] = NCI Yeast Anticancer Drug Screen. Data for the mec2-1 strain (AID 157); settings: S. cerevisiae mec2-1 strain, active compounds read high
Summary of the method: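 Cells of the genetically defined mec2-1 yeast strain are incubated with test compound. Inhibition of growth is calculated against vehicle-treated controls.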

[7] = NCI Yeast Anticancer Drug Screen. Data for the rad14 strain (AID 159);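 also: 0% = growth of vehicle-treated control cultures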; settings: S. cerevisiae rad14 strain growth inhibition, active compounds read high
Summary of the method: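 Inhibition of growth is reported for a repair-deficient yeast mutant following compound treatment, calculated relative to cultures that received vehicle.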

[8] = NCI Yeast Anticancer Drug Screen. Data for the sgs1 mgt1 strain (AID 161);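 also: 0% = growth of cultures given vehicle only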; settings: S. cerevisiae sgs1 mgt1 strain, active compounds read high
Summary of the method: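 Read-out: growth inhibition vs vehicle controls. Cells: mutant yeast strain deficient in DNA damage repair.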

[9] = NCI Yeast Anticancer Drug Screen. Data for the CLN2oe strain (AID 163);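 also: 0% = growth of vehicle-only control cultures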; settings: S. cerevisiae CLN2oe strain, active compounds read high
Summary of the method: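 Strain altered in cell-cycle control, incubated with compound; growth compared to solvent-treated controls.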

[10] = NCI Yeast Anticancer Drug Screen. Data for the cln2 rad14 strain (AID 165);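 also: 0% = growth equal to vehicle treated cultures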; settings: S. cerevisiae cln2 rad14 strain, active compounds read high
Summary of the method: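 The screen exposed genetically defined yeast (cln2 rad14) to test compounds and scored growth inhibition relative to vehicle-treated controls.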

[11] = NCI Yeast Anticancer Drug Screen. Data for the bub3 strain (AID 167); settings: S. cerevisiae bub3 mutant strain, active compounds read high
Summary of the method: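 Mutant yeast screening strain plus compound; vehicle-treated cultures serve as the 0% inhibition reference.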

[12] = NCI Yeast Anticancer Drug Screen. Data for the wt2 strain (AID 169); settings: S. cerevisiae wt2 strain growth inhibition, active compounds read high
Summary of the method: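 Steps: yeast strain treated with compound; growth recorded; inhibition calculated relative to cultures given vehicle alone.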

[13] = NCI Yeast Anticancer Drug Screen. Data for the sgs1 strain (AID 173);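 also: 0% = growth of vehicle-only control cultures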; settings: S. cerevisiae sgs1 mutant, active compounds read high
Summary of the method: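 Inhibition of yeast growth served as the measure. The mutant strain was treated with each compound, and growth was normalised to cultures receiving vehicle alone.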

[14] = NCI Yeast Anticancer Drug Screen. Data for the mlh1 rad18 strain (AID 175); settings: S. cerevisiae mlh1 rad18 strain growth inhibition, active compounds read high
Summary of the method: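 Compound-treated yeast growth, normalised to vehicle controls. Strain bears defined DNA repair mutations.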

[15] = NCI Yeast Anticancer Drug Screen. Data for the rad18 strain (AID 177); settings: S. cerevisiae rad18 mutant growth inhibition, active compounds read high
Summary of the method: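 Inhibition values reflect reduced yeast growth compared with vehicle-treated controls, using a strain engineered with a DNA damage repair defect.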

[16] = at 5.0 µM (retest, dose inferred, filed as 0.5)
[17] = at 50.0 µM (retest, dose inferred, filed as 5.0)

Question: Which growth inhibition ([1]; at 1.2 µM) does the source give for `O=C(NC(N1CCN(c2cc3c(cc2F)c(=O)c(C(=O)O)cn3C2CC2)CC1)(C(F)(F)F)C(F)(F)F)c1ccccc1` here?
Answer: -2%

Question: And the growth inhibition ([1]; at 3.7 µM)?
Answer: 1%

Question: What about the growth inhibition ([1]; at 11.0 µM) of the same compound?
Answer: 17%

Question: What about the growth inhibition ([1]; at 33.0 µM) of the same compound?
Answer: 90% (active)

Question: What about the growth inhibition ([1]; at 100.0 µM) of the same compound?
Answer: 90% (active)

Question: And the growth inhibition ([2]; at 1.2 µM)?
Answer: -2%

Question: What about the growth inhibition ([2]; at 3.7 µM) of the same compound?
Answer: -3%

Question: What about the growth inhibition ([2]; at 11.0 µM) of the same compound?
Answer: -1%

Question: What about the growth inhibition ([2]; at 33.0 µM) of the same compound?
Answer: 8%

Question: What about the growth inhibition ([2]; at 100.0 µM) of the same compound?
Answer: 40%

Question: And the growth inhibition ([3]; at 1.2 µM)?
Answer: -2%

Question: And the growth inhibition ([3]; at 3.7 µM)?
Answer: -1%

Question: And the growth inhibition ([3]; at 11.0 µM)?
Answer: 4%

Question: What about the growth inhibition ([3]; at 33.0 µM) of the same compound?
Answer: 27%

Question: What about the growth inhibition ([3]; at 100.0 µM) of the same compound?
Answer: 40%

Question: What about the growth inhibition ([4]; at 1.2 µM) of the same compound?
Answer: -1%

Question: What about the growth inhibition ([4]; at 3.7 µM) of the same compound?
Answer: -2%

Question: What about the growth inhibition ([4]; at 11.0 µM) of the same compound?
Answer: -2%

Question: What about the growth inhibition ([4]; at 33.0 µM) of the same compound?
Answer: 6%

Question: What about the growth inhibition ([4]; at 100.0 µM) of the same compound?
Answer: 42%

Question: What about the growth inhibition ([5]; at 1.2 µM) of the same compound?
Answer: -1%

Question: What about the growth inhibition ([5]; at 3.7 µM) of the same compound?
Answer: 5%

Question: And the growth inhibition [5, 16]?
Answer: -1%

Question: What about the growth inhibition ([5]; at 11.0 µM) of the same compound?
Answer: 19%

Question: What about the growth inhibition ([5]; at 33.0 µM) of the same compound?
Answer: 88% (active)

Question: What about the growth inhibition [5, 17] of the same compound?
Answer: 96% (active)

Question: And the growth inhibition ([5]; at 50.0 µM)?
Answer: 46.8%

Question: What about the growth inhibition ([5]; at 100.0 µM) of the same compound?
Answer: 91% (active)

Question: What about the growth inhibition ([6]; at 1.2 µM) of the same compound?
Answer: -2%

Question: And the growth inhibition ([6]; at 3.7 µM)?
Answer: -3%

Question: What about the growth inhibition [6, 16] of the same compound?
Answer: 3%

Question: What about the growth inhibition ([6]; at 11.0 µM) of the same compound?
Answer: 0%

Question: What about the growth inhibition ([6]; at 33.0 µM) of the same compound?
Answer: 35%

Question: What about the growth inhibition [6, 17] of the same compound?
Answer: 35%

Question: What about the growth inhibition ([6]; at 50.0 µM) of the same compound?
Answer: -19.2%

Question: And the growth inhibition ([6]; at 100.0 µM)?
Answer: 67%

Question: And the growth inhibition ([7]; at 1.2 µM)?
Answer: -2%

Question: What about the growth inhibition ([7]; at 3.7 µM) of the same compound?
Answer: -1%

Question: What about the growth inhibition ([7]; at 11.0 µM) of the same compound?
Answer: 2%

Question: What about the growth inhibition ([7]; at 33.0 µM) of the same compound?
Answer: 19%

Question: What about the growth inhibition ([7]; at 100.0 µM) of the same compound?
Answer: 44%

Question: And the growth inhibition [8, 16]?
Answer: 4%

Question: And the growth inhibition [8, 17]?
Answer: 25%

Question: What about the growth inhibition ([8]; at 50.0 µM) of the same compound?
Answer: 11.2%

Question: What about the growth inhibition ([9]; at 1.2 µM) of the same compound?
Answer: 2%

Question: And the growth inhibition ([9]; at 3.7 µM)?
Answer: 0%

Question: What about the growth inhibition ([9]; at 11.0 µM) of the same compound?
Answer: 1%

Question: And the growth inhibition ([9]; at 33.0 µM)?
Answer: 15%

Question: What about the growth inhibition ([9]; at 100.0 µM) of the same compound?
Answer: 58%

Question: What about the growth inhibition [10, 16] of the same compound?
Answer: -3%

Question: What about the growth inhibition [10, 17] of the same compound?
Answer: 20%

Question: And the growth inhibition ([10]; at 50.0 µM)?
Answer: 33.9%

Question: And the growth inhibition ([11]; at 1.2 µM)?
Answer: 0%

Question: And the growth inhibition ([11]; at 3.7 µM)?
Answer: -1%

Question: What about the growth inhibition [11, 16] of the same compound?
Answer: -7%

Question: And the growth inhibition ([11]; at 11.0 µM)?
Answer: 1%

Question: What about the growth inhibition ([11]; at 33.0 µM) of the same compound?
Answer: 2%

Question: What about the growth inhibition [11, 17] of the same compound?
Answer: 6%

Question: And the growth inhibition ([11]; at 50.0 µM)?
Answer: -13.9%

Question: What about the growth inhibition ([11]; at 100.0 µM) of the same compound?
Answer: 48%

Question: And the growth inhibition ([12]; at 1.2 µM)?
Answer: -2%

Question: And the growth inhibition ([12]; at 3.7 µM)?
Answer: -2%

Question: And the growth inhibition ([12]; at 11.0 µM)?
Answer: -1%

Question: What about the growth inhibition ([12]; at 33.0 µM) of the same compound?
Answer: 9%

Question: And the growth inhibition ([12]; at 100.0 µM)?
Answer: 34%

Question: And the growth inhibition ([13]; at 1.2 µM)?
Answer: -3%

Question: What about the growth inhibition ([13]; at 3.7 µM) of the same compound?
Answer: -2%

Question: What about the growth inhibition ([13]; at 11.0 µM) of the same compound?
Answer: 1%

Question: What about the growth inhibition ([13]; at 33.0 µM) of the same compound?
Answer: 29%

Question: And the growth inhibition ([13]; at 100.0 µM)?
Answer: 58%

Question: And the growth inhibition [14, 16]?
Answer: -5%

Question: What about the growth inhibition [14, 17] of the same compound?
Answer: 80% (active)

Question: What about the growth inhibition ([14]; at 50.0 µM) of the same compound?
Answer: -1.3%

Question: And the growth inhibition ([15]; at 1.2 µM)?
Answer: -3%

Question: What about the growth inhibition ([15]; at 3.7 µM) of the same compound?
Answer: -2%

Question: What about the growth inhibition ([15]; at 11.0 µM) of the same compound?
Answer: -1%

Question: And the growth inhibition ([15]; at 33.0 µM)?
Answer: 20%

Question: What about the growth inhibition ([15]; at 100.0 µM) of the same compound?
Answer: 52%
